The whole screen tested about 69,000 compounds, of which about 950 (1.4%) showed an effect of 50% or more. What follows is part of a selection rich in strong results, with near analogues and random picks from the rest.
System: Mycobacterium tuberculosis
Test: Cornell M. t heat shock assay; also: in the data most compounds retested in dose-response had high values
Format: functional, organism-based
Set-up: dose or concentration left out as unconfirmed

Q: Which “Percent Effect” value does the source give for `Cl.Cl.O=C([C@@H]1CSCN1)N1CC2(CCNCC2)c2cc(Cl)ccc21` here?
A: Its value is 3.414%.

Q: With `CC(C)c1cc2c(s1)NC(c1ccccc1)NC2=O` (stereo not given) as the compound, how does the “Percent Effect” value read?
A: Its value is 16.99%.

Q: For `Cl.c1cnc2c(c1)cc([C@@H]1CCCO1)n2CCN1CCCCC1`, which “Percent Effect” value is on record?
A: Its value is -17.62%.

Q: How did the “Percent Effect” value turn out when `c1ccc(-c2cc(CN3C[C@H]4CC[C@H]3C4)on2)cc1` was run?
A: The value was 7.341%.

Q: For `Cc1cc(C(=O)N2CCN(C)CC2)nn1CC(=O)NCc1ccccn1.Cl`, which “Percent Effect” value is on record?
A: The value was -24.19%.

Q: Which “Percent Effect” value does the source give for `Cc1nc(CN2CCC23CCN(C(=O)c2ccco2)CC3)cs1` here?
A: The value was -3.59%.

Q: For `CNC(=O)[C@H]1C[C@@H]2CN(C(=O)Nc3ccccc3)C[C@H]1O2`, which “Percent Effect” value is on record?
A: The value was -29.03%.

Q: Which “Percent Effect” value does the source give for `Cc1nnc(N2CC[C@H]3C[C@H](C(=O)N(C)C)O[C@@H]3C2)s1.O=C(O)C(F)(F)F` here?
A: The value was 7.027%.

Q: For `CC(Cn1cncc1-c1cnn(Cc2ccccc2)c1)N1CCCCC1.Cl` (stereo not given), which “Percent Effect” value is on record?
A: Its value is -9.415%.

Q: `Br.O=C(CN(C1=NCCCC1)c1ccccc1)c1ccccc1` was tested. Which “Percent Effect” value did it give?
A: The value was -38.94%.

Q: For `CN(C)C(=O)CC1CC2(CCN(Cc3ccsc3)CC2)c2ccccc21.O=C(O)C(F)(F)F` (stereo not given), which “Percent Effect” value is on record?
A: The value was -34.9%.

Q: For `Cc1cnc(N2CC[C@H]3[C@@H]2CCC(=O)N3c2ccccc2)nc1.O=C(O)C(F)(F)F`, which “Percent Effect” value is on record?
A: Its value is 36.02%.

Q: `NC(=O)CN1CCC(c2csc(Nc3cnccn3)n2)CC1` was tested. Which “Percent Effect” value did it give?
A: Its value is -13.81%.

Q: Which “Percent Effect” value does the source give for `Cc1ccc(CN2CCC(O)(Cn3ccc4ncccc43)CC2)o1.Cl` here?
A: The value was -13.38%.

Q: With `Cc1[nH]/c(=N/C(=O)Cn2nc(N3CCOCC3)ccc2=O)sc1C` as the compound, how does the “Percent Effect” value read?
A: The value was -6.271%.

Q: `COCCn1ccc2ccc(C(=O)N3CCN(C(C)=O)CC3)cc21` was tested. Which “Percent Effect” value did it give?
A: Its value is 4.647%.

Q: Which “Percent Effect” value does the source give for `CCn1cc(CNc2ccc(N(C)CCOC)cn2)cn1` here?
A: The value was 57.45%.

Q: `Cc1cc(C)cc(CNC(c2ccccc2)c2nccn2C)c1` (stereo not given) was tested. Which “Percent Effect” value did it give?
A: The value was 112.3%.

Q: How did the “Percent Effect” value turn out when `Oc1ccc([C@H]2Oc3cc(O)cc(O)c3C[C@@H]2O)cc1` was run?
A: The value was -4.634%.

Q: For `Cc1ccc(C(=O)N2C[C@@H]3OCCN(CCN4CCCC4)[C@@H]3C2)cn1.O=C(O)C(F)(F)F`, which “Percent Effect” value is on record?
A: Its value is 8.47%.

Q: How did the “Percent Effect” value turn out when `C[C@H](N)Cn1nc(-c2cccs2)oc1=O.Cl` was run?
A: The value was -14.47%.

Q: With `O=C(CCC1CCCC1)N1CCC(c2cc3ncccc3c(O)n2)CC1` as the compound, how does the “Percent Effect” value read?
A: Its value is 59.08%.

Q: How did the “Percent Effect” value turn out when `CCOc1cc(C)nc(N2CCN(C(=O)c3cc(C)on3)CC2)n1` was run?
A: The value was -16.01%.

Q: For `CC(=O)N1N=C(c2ccccc2)OC1C(=O)N(C)CCc1ccccc1` (stereo not given), which “Percent Effect” value is on record?
A: The value was 0.1011%.

Q: How did the “Percent Effect” value turn out when `O=C(Nc1ccc(=O)n(Cc2ccccc2Cl)c1)C1CC1` was run?
A: The value was 42.02%.

Q: How did the “Percent Effect” value turn out when `Cc1ccc(-c2nc(CNCCn3cccn3)cs2)o1` was run?
A: The value was 26.99%.

Q: With `COCC1c2c(cnn2C)CCN1Cc1cccc(C)c1.O=C(O)C(F)(F)F.O=C(O)C(F)(F)F` (stereo not given) as the compound, how does the “Percent Effect” value read?
A: The value was -46.03%.

Q: `O=C(c1ccccc1)N1C[C@@H]2CC[C@H](C1)N(S(=O)(=O)c1cccnc1)C2` was tested. Which “Percent Effect” value did it give?
A: The value was -19.46%.

Q: Which “Percent Effect” value does the source give for `CCc1nccn1-c1cccc(C2CCCN2)n1.Cl.Cl` (stereo not given) here?
A: The value was 8.16%.

Q: For `CN(Cc1ncc(C(C)(C)C)o1)CC1CCCN1c1cccnn1` (stereo not given), which “Percent Effect” value is on record?
A: Its value is 66%.

Q: How did the “Percent Effect” value turn out when `CC(C)(C)C(=O)N1C[C@H](c2ccsc2)[C@H]2CN(C3CCCC3)CC[C@H]21.Cl` was run?
A: Its value is -4.306%.

Q: With `Cn1cc(-c2ncnc3c2CCN(CC2CCOC2)CC3)cn1.O=C(O)C(F)(F)F` (stereo not given) as the compound, how does the “Percent Effect” value read?
A: The value was 17.32%.

Q: `CCOc1cccc2c1OCC(=O)N(c1ccc3c(c1)OCO3)C2` was tested. Which “Percent Effect” value did it give?
A: Its value is -8.154%.

Q: Which “Percent Effect” value does the source give for `Cc1ncc(CNCCO)c2cc(C(=O)c3ccc(Br)cc3)oc12.Cl` here?
A: The value was 80.79%.

Q: Which “Percent Effect” value does the source give for `Cc1cccc(C2CCCCCN2Cc2cn(C)nc2C)c1` (stereo not given) here?
A: Its value is 5.626%.

Q: `CCN1CCN(CCCNC(=O)c2cc3ccc(C)cc3nc2C)CC1` was tested. Which “Percent Effect” value did it give?
A: The value was -11.33%.

Q: With `COc1ccc(CN2CCC(c3cc(O)nc(C)n3)C2)c(OC)c1.O=C(O)CC(O)(CC(=O)O)C(=O)O` (stereo not given) as the compound, how does the “Percent Effect” value read?
A: The value was -19.34%.

Q: For `O=C(NC[C@]12COC[C@H]1CN(Cc1nccs1)C2)c1cscn1.O=C(O)C(F)(F)F`, which “Percent Effect” value is on record?
A: The value was 1.78%.

Q: For `Cc1nc(CNC2CCCN(c3cccnn3)C2)no1` (stereo not given), which “Percent Effect” value is on record?
A: Its value is -18.97%.

Q: Which “Percent Effect” value does the source give for `CNC(=O)[C@@H]1[C@@H](OC(=O)Nc2ccccc2)C(=O)N(C)C12CCNCC2` here?
A: The value was 60.88%.

Q: For `O[C@@H]1CN(c2cnc3ccccc3n2)CC[C@H]1c1ccc2c(c1)OCO2`, which “Percent Effect” value is on record?
A: The value was 107.1%.

Q: With `O=C(c1ccsc1)N1CC[C@H]2C[C@@H](c3nnc(C4CC4)o3)O[C@@H]2C1` as the compound, how does the “Percent Effect” value read?
A: Its value is 26.95%.

Q: How did the “Percent Effect” value turn out when `O=C(NC[C@]12COC[C@H]1CN(Cc1cccnc1)C2)C1CCC1.O=C(O)C(F)(F)F.O=C(O)C(F)(F)F` was run?
A: The value was 24.22%.

Q: How did the “Percent Effect” value turn out when `O=C(C1CCCc2[nH]ncc21)N1CCCC2(C1)OCCO2` (stereo not given) was run?
A: Its value is 10.11%.

Q: With `CCC(=O)N1CCC2(CC1)C(=O)N(Cc1cccnc1)CCN2C.O=C(O)C(F)(F)F.O=C(O)C(F)(F)F` as the compound, how does the “Percent Effect” value read?
A: Its value is -1.837%.

Q: With `C[C@H]1CN(CC2CCOCC2)C[C@@]12CCN(Cc1cccnc1)C2=O.O=C(O)C(F)(F)F.O=C(O)C(F)(F)F` as the compound, how does the “Percent Effect” value read?
A: The value was 4.288%.

Q: `CCc1cc(NCCCNS(C)(=O)=O)nc(-c2ccccn2)n1` was tested. Which “Percent Effect” value did it give?
A: Its value is 56.84%.

Q: With `Cn1ccnc1-c1ccc(NCCC2COc3ccccc3O2)nn1` (stereo not given) as the compound, how does the “Percent Effect” value read?
A: The value was 44.06%.

Q: With `O=C(COCCc1ccccc1)N1CCCC(n2cccn2)C1` (stereo not given) as the compound, how does the “Percent Effect” value read?
A: The value was 11.3%.

Q: Which “Percent Effect” value does the source give for `Cc1csc(NC(=O)CN(C)CCOc2cccc(F)c2)n1` here?
A: Its value is 95.41%.

Q: With `CN1CCCN(C(=O)c2ccc3c(c2)nc(N2CCOCC2)n3C)CC1` as the compound, how does the “Percent Effect” value read?
A: Its value is 98.19%.

Q: For `CC(CNCc1ccc(F)cc1)Oc1ccccn1.Cl` (stereo not given), which “Percent Effect” value is on record?
A: Its value is 4.534%.

Q: Which “Percent Effect” value does the source give for `Cc1cnn(CC2CCCN2Cc2nc3ccccc3c(=O)[nH]2)c1` (stereo not given) here?
A: The value was 89.62%.

Q: `Fc1ccc(CN2CCC(F)(F)C3(CCN(c4cnccn4)C3)C2)cc1.O=C(O)C(F)(F)F.O=C(O)C(F)(F)F` (stereo not given) was tested. Which “Percent Effect” value did it give?
A: The value was 3.728%.

Q: `O=C(O)C(F)(F)F.O=C(c1ccco1)N1CC[C@@H]2O[C@@H](COCCN3CCCC3)CC[C@@H]21` was tested. Which “Percent Effect” value did it give?
A: Its value is -12.96%.

— ChEMBL document CHEMBL3988442, “University of Dundee, Small-Polar-MMV Screening Library” (2021)
